# Experimental data published in PubChem BioAssay AID2796 (The Scripps Research Institute Molecular Screening Center, 2010).
# About 8,000 (2.5%) of roughly 320,000 compounds were called active. For the sample, actives were picked, then their nearest neighbours and some compounds at random. Unmarked numbers belong to inactive results. Rule as the data show it: active = activation above about 47%; inactive = the rest.
# Target: Aryl hydrocarbon receptor (Homo sapiens) (UniProt P35869)
# Assay: AHR activators, primary screen, cell-based, luminescence, luciferase reporter, human (AID 2796);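 also: 0% = vehicle wells and 100% = reference agonist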
# Details: AHR-responsive luciferase reporter cells, at 5 µM, active compounds read high
# Aryl hydrocarbon receptor (Homo sapiens), sequence (P35869 whole entry, looked up): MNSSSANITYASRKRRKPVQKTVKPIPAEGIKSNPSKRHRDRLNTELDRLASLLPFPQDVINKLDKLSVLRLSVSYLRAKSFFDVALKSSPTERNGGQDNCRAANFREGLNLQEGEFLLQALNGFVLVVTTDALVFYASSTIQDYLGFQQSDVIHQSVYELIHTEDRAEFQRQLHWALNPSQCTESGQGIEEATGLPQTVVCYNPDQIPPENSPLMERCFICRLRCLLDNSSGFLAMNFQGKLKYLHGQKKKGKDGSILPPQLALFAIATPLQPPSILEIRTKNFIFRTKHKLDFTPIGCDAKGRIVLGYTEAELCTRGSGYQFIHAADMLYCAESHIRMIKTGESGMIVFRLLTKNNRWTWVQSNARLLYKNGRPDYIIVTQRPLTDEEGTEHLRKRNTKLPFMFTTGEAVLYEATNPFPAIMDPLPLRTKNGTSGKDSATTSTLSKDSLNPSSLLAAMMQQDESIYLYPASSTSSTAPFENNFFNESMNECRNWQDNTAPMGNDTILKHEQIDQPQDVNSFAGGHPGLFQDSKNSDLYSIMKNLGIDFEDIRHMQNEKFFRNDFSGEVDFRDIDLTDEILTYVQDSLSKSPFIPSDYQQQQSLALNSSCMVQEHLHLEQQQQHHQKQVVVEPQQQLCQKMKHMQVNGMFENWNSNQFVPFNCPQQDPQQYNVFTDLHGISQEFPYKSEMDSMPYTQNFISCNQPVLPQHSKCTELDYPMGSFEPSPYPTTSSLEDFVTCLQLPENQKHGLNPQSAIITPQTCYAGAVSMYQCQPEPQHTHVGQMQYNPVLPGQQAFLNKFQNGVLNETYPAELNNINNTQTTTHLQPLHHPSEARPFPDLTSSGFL
row,SMILES,activation
1,CC(C)N1CCc2c(sc(NC(=O)Cc3ccccc3)c2C#N)C1,43.6%
2,O=C(CSc1nc2ccccc2[nH]1)N/N=C/C=C\c1ccccc1[N+](=O)[O-],26.7%
3,CC(C)[C@H](NC(=O)N1CCn2c1nc1ccccc12)C(=O)NCc1ccc2c(c1)OCO2,6.92%
4,COc1ccccc1NC(=O)CCCc1c[nH]c2ccccc12,6.67%
5,CCCCC[C@@H]1C=C(C(=O)O)[C@H](c2ccc(C#N)cc2)N1S(=O)(=O)c1ccc(C)cc1,-1.14%
6,O=C(Nn1c(-c2ccc(Cl)cc2)nc2ccccc2c1=O)c1cccnc1Cl,104% (active)
7,Cc1ccc(NC(=O)c2cc([N+](=O)[O-])ccc2Cl)c(O)c1,49% (active)
8,Cc1ccc(F)cc1NC(=O)N1CCCN(c2ccc(C(F)(F)F)cn2)CC1,-3.14%
9,O=C(CCS(=O)(=O)Cc1ccccc1)Nc1ccc2c(c1)OCCO2,3.19%
10,Cn1cccc1C(=O)OCC(=O)NCCc1ccccc1,7.54%
11,OCCCNc1nccc(-c2cc(Nc3cccc(Cl)c3)ncn2)n1,-11.1%
12,O=C(NCCCn1ccnc1)c1cc2c(s1)CCCC2,46.3%
13,CCCCn1nc(C(=O)Nc2cccc(C(=O)NC3CC3)c2)c2ccccc2c1=O,-0.03%
14,N#Cc1nc(-c2cccc3ccccc23)oc1N,-2.82%
15,Cn1cc(Cl)c(C(=O)NNC(=S)Nc2cccc(Cl)c2)n1,125% (active)
16,CCN(CC)P(=O)(C(NC(=O)OC)C(F)(F)C(F)(F)C(F)(F)C(F)F)N(CC)CC (centres undefined),-0.37%
17,CC(=O)c1ccc(NC(=O)CCNS(=O)(=O)c2cc(Br)cnc2N)cc1,2.25%
18,CSc1ncccc1C(=O)Nc1ccc2c(c1)OCO2,32.3%
19,COc1ccc(CCOC2OC(CO)C(OC(=O)/C=C/c3ccc(O)c(OC)c3)C(O[C@H]3O[C@@H](C)[C@H](O)[C@@H](O)[C@H]3O)C2O)cc1O (some centres undefined),1.88%
20,Cc1cccc(NC(=S)NCc2ccc3[nH]c4c(c3c2)CCCC4)c1,68% (active)
21,CCNC(=O)c1sccc1-n1cccc1,0.75%
22,O=C1NC(c2ccccc2)CCC1(Cl)Cl (centres undefined),0.32%
23,O=S(=O)(O)Oc1c[nH]c2ccccc12,66.7% (active)
24,Cc1cc(Cl)ccc1OCCCC(=O)Nc1cccc(-n2cnnn2)c1,2.58%

row,SMILES,activation
1,COc1ccc(N2C(=O)c3ccccc3NC2c2ccc(OC)c(CN3CCOCC3)c2)cc1 (centres undefined),4.09%
2,COc1cccc(OCc2cc(/C=N/NC(=O)c3nc(Cl)c(Cl)c(N)c3Cl)ccc2OC)c1,73.8% (active)
3,CC(=O)Oc1ccccc1C(=O)Nc1ncc([N+](=O)[O-])s1,6.57%
4,NC(=O)CSc1c[nH]c2ccccc12,20.9%
5,C/C(=N\N)c1c(-c2ccccc2)c2cc(Br)ccc2[nH]c1=O,2.69%
6,Cc1cccc(C)c1Nc1nnc(SCC(=O)NCCCN2CCCC2=O)s1,-0.54%
7,CCC(=O)Nc1nc2ccccc2n1Cc1ccccc1C,2.17%
8,Cc1ccc(NC(=O)CSCC(=O)Nc2sccc2C#N)cc1,25.5%
9,Cc1csc(=O)n1CC(=O)Nc1ccc(S(C)(=O)=O)cc1,-1.77%
10,CC(C)CNC(=O)C(=O)NCc1ccccc1,-0.83%
11,COc1cccc(NC(=O)Cn2cnc3sc(C)c(S(=O)(=O)N4CCN(C)CC4)c3c2=O)c1,3.14%
12,Cc1cccc(-c2nc3ccccc3c(=O)n2NC(=O)Cc2ccc(Cl)cc2)c1,-0.38%
13,Brc1ccc(-c2noc(-c3ccccc3)n2)o1,122% (active)
14,COc1ccccc1NC(=O)Nc1nc(CC(=O)Nc2ccccc2F)cs1,25%
15,Cc1csc(NC(=S)Nc2cccc(Cl)c2)n1,81.2% (active)
16,CC1CCN(C(=O)C2CCN(S(=O)(=O)N3CCC4(CC3)OCCO4)CC2)CC1,0.37%
17,COc1ccc(Cl)cc1C(=O)Nc1ccc(N(C)C(C)=O)cc1,81.3% (active)
18,COc1ccc(OC)c(-n2cc3c(=O)n(C)c(=O)n(C)c3c2)c1,64.9% (active)
19,c1ccc2c(C[n+]3csc4ccccc43)cccc2c1,12.7%
20,COCCCNc1nc2c(-c3cccc(C)c3)nnn2c2ccc(Cl)cc12,69.9% (active)
21,CCCCCc1ccc(-c2ccc(C(=O)O)cc2)nc1,-9.97%
22,COc1ccccc1N=Cc1c(O)c2ccccc2oc1=O,4.13%
23,O=C1C2C3C=CC(C4CC34)C2C(=O)N1c1nccs1 (centres undefined),0.87%
24,O=[N+]([O-])c1ccc2nc(-c3ccccn3)[nH]c2c1,3.58%

row,SMILES,activation
1,Cc1cc(=O)oc2cc(OCC(=O)N3CCN(c4ccc(F)cc4)CC3)c(Cl)cc12,-0.42%
2,CC(C)C(=O)Nc1ccc2oc(=O)ccc2c1,1.62%
3,Cc1cc(NC(=O)CSc2nnc(-c3ccco3)n2N)no1,1.53%
4,Cc1ccsc1C(=O)NC1CCCCC1C (centres undefined),-0.06%
5,COc1ccc(CN2CN(C3CCCC3)CSC2=S)cc1,-1.37%
6,CCN(CC)C(=O)Oc1ccc(Br)cc1C(=O)Nc1ccc(F)c(Cl)c1,86.6% (active)
7,CC(=O)c1ccc(NC(=O)Nc2ccc([N+](=O)[O-])cc2C)cc1,-4.23%
8,CCOc1cc(/C=N/O)ccc1OCc1ccccc1F,50.4% (active)
9,CC(=O)Nc1ccc(S(=O)(=O)NC(C)C(=O)OCCOc2ccc(F)cc2)cc1 (centres undefined),-0.37%
10,c1ccc(-n2nc3ccccc3n2)cc1,-5.11%
11,Cc1c(C)c(C)c2[nH]c(=S)[nH]c2c1C,52.1% (active)
12,Cc1nc(NC(=O)CN(C)S(=O)(=O)c2ccc(Cl)cc2)sc1C,5.19%
13,Cc1ccc(CN(CC(=O)NC2CCCCC2)C(=O)c2csnn2)cc1,-0.48%
14,CC(=O)Nc1nc(N(C)C)nc(N(C)C)n1,-2.86%
15,COc1ccc(Cc2nnc(NC(=O)c3cc(OC)c(OC)c(OC)c3)s2)cc1OC,0.25%
16,S=c1[nH]cc(-c2ccc(Cl)cc2)n1-c1ccccc1,6.37%
17,CCCCc1ccc(NC(=O)NCc2cccnc2)cc1,7.22%
18,O=C(NC1CC1)C1=C[C@H](c2c[nH]c3ccccc23)C[C@H](OCc2ccc(CO)cc2)O1,135% (active)
19,COc1ccc(C(C(O)C(=O)c2c[nH]c3ccccc23)N2CCN(c3ccccc3)CC2)cc1 (centres undefined),12.8%
20,Cc1cc2c(cc1S(=O)(=O)NCc1ccc(Cl)cc1)OCC(=O)N2,1%
21,CC(Oc1ccc(-c2ccccc2)c(F)c1)c1ccn(S(=O)(=O)c2cccc3ccccc23)n1 (centres undefined),0.53%
22,COc1ccc(C(=O)NCC2CCCCC2)cc1S(=O)(=O)N1CCCC1,0.47%
23,CN1CCN(/N=C/c2ccc(-c3ccc([N+](=O)[O-])cc3)o2)CC1,38.6%
24,N=c1oc2ccccc2cc1C(=O)NCc1ccccc1,-3.55%

row,SMILES,activation
1,CSc1ncccc1C(=O)NCC(c1ccco1)N1CCCCC1 (centres undefined),0.96%
2,C/C(=N\NC(=O)c1cccc([N+](=O)[O-])c1)c1cccnc1,43%
3,COC(=O)c1sccc1NC(=O)c1ccc(Cl)cc1,37.4%
4,COc1cccc(-c2nn(C)c3sc(C(=O)N4CCN(c5ccccc5)CC4)cc23)c1,9.25%
5,Cc1ccsc1C(=O)OCC(=O)Nc1cccc(F)c1,-0.75%
6,Cn1c(=O)c2c(nc(N3CCOCC3)n2CCNC2=NCCC2)n(C)c1=O,-1.68%
7,COC(=O)CN1C(=O)C(O)=C(C(C)=O)C1c1ccc([N+](=O)[O-])cc1 (centres undefined),0.71%
8,Cn1c(SCC(=O)c2ccccc2)ncc(C(=O)Nc2ccc(F)cc2)c1=O,98.3% (active)
9,COc1cccc(OC)c1C(=O)Nc1ccc2c(c1)n(C)c(=O)n2C,1.94%
10,COc1ccc(S(=O)(=O)N2CCCCC2)cc1NC(=O)COc1ccccc1,-0.98%
11,COC(=O)c1[nH]c2ccc(Br)cc2c1NC(=O)Oc1ccccc1,48.5% (active)
12,C=CCc1cccc2cc(C(=O)Nc3ccc(NC(C)=O)cc3)c(=O)oc12,16.9%
13,Cn1c(C(=O)NCCCN2CCN(c3cccc(Cl)c3)CC2)cc2c(=O)n(C)c3ccccc3c21,7.28%
14,CC1=C(C(=O)OCc2ccccc2)C(c2ccco2)n2ncnc2N1 (centres undefined),1.22%
15,O=S(=O)(Nc1ccc(-n2cnnn2)cc1)c1ccc(Cl)cc1,1.5%
16,O=C(Nc1nnc(C2CC2)s1)c1ccccn1,-1.71%
17,O=C(O)c1ccccc1C(=O)Nc1nc(-c2ccccc2)cs1,1.84%
18,CCC1CCCCN1CCNC(=O)c1[nH]c(C)c(C(C)=O)c1C (centres undefined),1.61%
19,CN1CCN(c2ccc([N+](=O)[O-])c(Sc3nc4ccccc4[nH]3)c2)CC1,50% (active)
20,COC(=O)[C@]1(C)N[C@H](CN(C)C(=O)c2ccc(C(C)(C)C)cc2)[C@@H]2C(=O)N(C)C(=O)[C@@H]21,0.09%
21,CCC(C)NC(=O)C1CCC(=O)N1Cc1ccc(C)cc1 (centres undefined),4.04%
22,CCOC(=O)CCP(=O)(O)C(O)(c1ccccc1)c1ccccc1,-2.52%
